Measured values taken from PubChem BioAssay (NCATS).
Inconclusive results are not listed. A number with no mark means an inactive call. Calls of active or inactive are those of the source. Calls follow the shape of the dose curve; as a rule, active = well fitted curve in the direction sought with a large enough effect; inconclusive = small, poorly fitted or top-dose-only effect, or another doubt; inactive = no such curve, though single readings can be large; an effect the other way counts as inactive or inconclusive.

Assay: qHTS for Inhibitors of Ubiquitin-specific Protease USP2a Using CHOP2 as the Reporter: K633 Counterscreen (AID 652168); also: % of control where 0% means no effect
Details: No-enzyme DiUb K48 IQF substrate fluorescence interference, kinetic; series mostly up to 57.5 µM; activity change, negative = inhibition: at the top concentration
Procedure, shortened: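 Cell-free interference counterscreen without USP2a: compounds pinned into enzyme-free buffer (20 mM Tris pH 8, 2 mM beta-mercaptoethanol, 0.05% Chaps), then DiUb K48-4IQF substrate added (100 nM stock); fluorescence read kinetically, Ex 525/Em 598.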

| SMILES | activity change, negative = inhibition |
| --- | --- |
| COc1cccc(S(=O)(=O)Nc2cnccc2C(=O)Nc2nc(-c3ccccc3)cs2)c1 | -7.82% |
| Cc1ccc(S(=O)(=O)Nc2cnccc2C(=O)NCCc2ccccc2)cc1 | -3.94% |
| CC(=O)Nc1ccc(NC(=O)c2cc(-c3ccc(C)c(C)c3)nc3ccccc23)cc1 | -22.5% |
| Cc1ccc(-c2cc(C(=O)NC3CCCCC3)c3ccccc3n2)cc1C | -12.8% |
| O=C(Nc1nc(-c2ccccc2)cs1)c1ccncc1NS(=O)(=O)c1ccccc1 | -5.29% |
| Cc1ccc(S(=O)(=O)Nc2cnccc2C(=O)Nc2nc(C(=O)O)cs2)cc1 | 1.24% |
| CN(Cc1nccs1)S(=O)(=O)c1ccc(Nc2nc(-c3ccccc3)cs2)cc1 | -4.43% |
| Cc1ccc(S(=O)(=O)Nc2cnccc2C(=O)Nc2nc(-c3ccc(F)cc3)cs2)cc1 | -0.17% |
| Cc1ccc(-c2cc(C(=O)Nc3ccc(C(F)(F)F)cc3)c3ccccc3n2)cc1C | -21.8% |

Assay: qHTS for Inhibitors of Ubiquitin-specific Protease USP2a Using CHOP2 as the Reporter: Cytotox Assay (AID 652170); also: nearly all actives have a fitted effect of over 70% in size; also: potency is read from the fitted curve at half-maximal effect;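 as to activity change, negative = cytotoxicity: plate controls were DMSO-treated cells for no effect and wells without cells for full effect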
Details: HCT116 viability, CellTiter-Glo luminescence, 72 h; series mostly up to 46.1 µM; activity change, negative = cytotoxicity: at the top concentration
Procedure, shortened: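 HCT116 human colon cancer cells, 600 per well in DMEM with 10% FBS, exposed to compounds for 72 hr at 37 deg C. ATP measured by CellTiter-Glo luminescence, normalized to DMSO cells and no-cell background.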

| SMILES | Potency | activity change, negative = cytotoxicity |
| --- | --- | --- |
| COc1cccc(S(=O)(=O)Nc2cnccc2C(=O)Nc2nc(-c3ccccc3)cs2)c1 | 23.5 µM (active) | – |
| Cc1ccc(S(=O)(=O)Nc2cnccc2C(=O)NCCc2ccccc2)cc1 | – | 2.06% |
| Cc1ccc(-c2cc(C(=O)NC3CCCCC3)c3ccccc3n2)cc1C | – | 13.6% |
| Cc1ccc(S(=O)(=O)Nc2cnccc2C(=O)Nc2nc(C(=O)O)cs2)cc1 | – | 4.12% |
| CN(Cc1nccs1)S(=O)(=O)c1ccc(Nc2nc(-c3ccccc3)cs2)cc1 | – | -10.7% |
| Cc1ccc(S(=O)(=O)Nc2cnccc2C(=O)Nc2nc(-c3ccc(F)cc3)cs2)cc1 | 20.9 µM (active) | – |
| Cc1ccc(-c2cc(C(=O)Nc3ccc(C(F)(F)F)cc3)c3ccccc3n2)cc1C | – | 12.6% |
